Sfp inh – qHTS Assay for Inhibitors of Bacillus subtilis Sfp phosphopantetheinyl transferase (PPTase); 4'-phosphopantetheinyl transferase ffp (Bacillus subtilis), Q9F4F7; Biochemical Sfp PPTase activity, qHTS; Potency, µM, most hits filed as inhibitors; 3.5% of 310,000 active;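 also: the enzyme is Sfp with the accession as filed and its product quenches rhodamine fluorescence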
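Reaction rates are the 30-min fluorescence difference (ex 525, em 598 nm) in wells containing 15 nM Sfp, 5 uM rhodamine-CoA and 12.5 uM BHQ-2-YbbR at pH 7.6 with 10 mM MgCl2.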
HP1b chromo inh – HTS for Inhibitors of HP1-beta Chromodomain Interactions with Methylated Histone Tails. Chromobox protein homolog 1 (Homo sapiens), P83916. 0.56% of 390,000 active. AlphaScreen HP1-beta / biotin-H3K9me3 peptide binding. Potency, µM (titrated, usually from 114 µM), hits mostly inhibitors. AID 540317, 2011; also: nearly all actives have a fitted effect of over 70% in size
Target sequence (P83916 whole entry, looked up): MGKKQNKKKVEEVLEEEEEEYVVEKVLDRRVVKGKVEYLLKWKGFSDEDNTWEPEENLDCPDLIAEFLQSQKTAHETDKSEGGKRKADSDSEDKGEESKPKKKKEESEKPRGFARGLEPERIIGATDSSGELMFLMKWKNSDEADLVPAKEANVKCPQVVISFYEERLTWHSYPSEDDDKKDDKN
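HP1-beta protein (50 nM final) preincubated 30 min at room temperature with biotinylated H3(1-18)K9me3 peptide (50 nM) in PBS pH 7.4, 0.01% Tween-20, then compound added for 30 min. AlphaScreen streptavidin donor/nickel chelate acceptor beads (10 ug/mL final), 30 min dark, luminescence read.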
JMJD2A Tudor – qHTS Assay for Inhibitors of JMJD2A-Tudor Domain; 4.4% of 390,000 active; AlphaScreen JMJD2A-Tudor / H3K4me3 peptide binding; Lysine-specific demethylase 4A (Homo sapiens), O75164; Potency, µM (doses to about 114 µM), most hits filed as inhibitors; also: nearly all actives have a fitted effect of over 50% in size
BAZ2B block – qHTS Assay for Inhibitors of BAZ2B. 4.4% of 360,000 active. Potency, µM (series often up to 114 µM), most hits filed as inhibitors. AlphaScreen BAZ2B-H3K14Ac peptide displacement. AID 504333, 2011; also: nearly all actives have a fitted effect of over 60% in size
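Complex of BAZ2B and biotin-H3K14Ac (50 nM apiece) forms over 30 min at RT, then faces library compounds up to 110 uM for another 30 min; AlphaScreen beads added, 20 min dark incubation, luminescence read.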
G9a inh – qHTS Assay for Inhibitors of Histone Lysine Methyltransferase G9a | Histone-lysine N-methyltransferase EHMT2 (Homo sapiens), Q96KQ7 | G9a H3K9 monomethylation, AlphaScreen, 2 h | Potency, µM (series often up to 102 µM), hits mostly inhibitors | 8.8% of 350,000 active | AID 504332, 2011; also: nearly all actives have a fitted effect of over 75% in size
Target sequence (Q96KQ7 913-1193 limits assumed): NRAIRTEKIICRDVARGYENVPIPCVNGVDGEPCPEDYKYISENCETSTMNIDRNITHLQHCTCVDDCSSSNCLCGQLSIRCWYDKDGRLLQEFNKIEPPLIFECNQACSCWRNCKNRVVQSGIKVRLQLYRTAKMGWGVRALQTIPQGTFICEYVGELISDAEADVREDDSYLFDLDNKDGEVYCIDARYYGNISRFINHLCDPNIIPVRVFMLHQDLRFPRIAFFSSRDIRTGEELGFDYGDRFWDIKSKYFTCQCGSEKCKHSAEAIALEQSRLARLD
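Enzyme 20 nM + cpd, 15 min RT; add b-H3K9 pep 500 nM / SAM 20 uM; 2 h RT; anti-H3K9me1 Ab 0.5 ug/mL + SA donor / anti-rabbit acceptor beads 20 ug/mL each, 10 min; AlphaScreen read.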
L3MBTL1 inh – qHTS Assay for the Inhibitors of L3MBTL1; Lethal(3)malignant brain tumor-like protein 1 (Homo sapiens), Q9Y468; AlphaScreen L3MBTL1–H3K9me1 peptide binding; Potency, µM (titrated, usually from 57.1 µM), usual class: inhibitors; 0.66% of 230,000 active; also: nearly all actives have a fitted effect of over 60% in size
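Read-out is AlphaScreen signal from streptavidin donor and nickel chelate acceptor beads (10 ug/mL final each) bridging L3MBTL1 (50 nM) and biotinylated K9-monomethylated H3(1-15) peptide (75 nM), after 30 min compound exposure at room temperature.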
Hits are given with their value; . = inactive; ? = inconclusive; / = not tested or not shown; [ ] = another dose, or the depositor's remark. A selection: hits, their analogues and other compounds. The true share with any hit is near 12%. Calls follow the shape of the dose curve; as a rule, active = well fitted curve in the direction sought with a large enough effect; inconclusive = small, poorly fitted or top-dose-only effect, or another doubt; inactive = no such curve, though single readings can be large; an effect the other way counts as inactive or inconclusive.

SMILES	Sfp inh	HP1b chromo inh	JMJD2A Tudor	BAZ2B block	G9a inh	L3MBTL1 inh
Cc1[nH]c2ccccc2c1C(=O)COC(=O)c1ccc([N+](=O)[O-])s1	.	.	?	?	32µM	.
COc1ccc(CNc2nc3c(S(=O)(=O)c4ccccc4)nnn3c3ccc(Cl)cc23)cc1	/	.	.	.	.	/
NC(=O)NC(=O)CC1S/C(=N/N=C/c2ccccc2)NC1=O (centres undefined)	.	.	.	.	.	.
NCCC(=O)Nc1cccc(-c2nn3c(=O)cc(N4CCNCC4)nc3s2)c1	/	/	.	/	/	/
COC(=O)c1c(NC(=S)Nc2ccc(CC(=O)O)cc2)sc(C)c1C	.	.	.	.	8.9µM	.
O=C(O)CNC(=O)CC1S/C(=N/N=C2/NC(=O)CS2)NC1=O (centres undefined)	32µM	.	22µM	20µM	28µM	/
CNC1CCCN(c2c(F)cc3c(=O)c(C(=O)O)cn(C4CC4)c3c2OC)C1 (centres undefined)	.	/	/	/	.[12.7 µM]	/
Cc1ccc(S(=O)(=O)N2CCN(Cc3ccccc3)CC2)cc1	.	.	.	.	.	/
CCn1c2ccccc2c2cc(NC(=O)COC(=O)c3ccccc3F)ccc21	.	.	.	.	.	.
CCOc1ccc(NC(=O)Cn2c(CCC(=O)O)ccc2-c2ccc(C)cc2)cc1	/	.	.	.	.	/
COc1ccc(O)c(CN2CCN(C/C=C/c3ccccc3)CC2)c1	.	.	56µM	?	?	.
CC1=NC(=O)C(N=Nc2cccc(O)c2)N1c1ccccc1 (centres undefined)	.	?	32µM	20µM	?	/
COc1ccccc1-c1nnc2sc(COc3ccc(Cl)cc3Cl)nn12	.	.	?	?	.	.
O=c1[nH]c2ccccc2nc1Cc1ccc([N+](=O)[O-])cc1	.	.	.	.	50µM	/
COc1ccc(C(=O)Nc2ccc(NC(=O)c3cccc(F)c3)cn2)cc1	.	.	?	?	45µM	/
COc1ccc(/C=C2/C(=O)N(c3ccccc3)N=C2C)cc1OC	.	.	.	.	71µM	?
COc1ccc2cc(C(c3nnnn3CCc3ccccc3)N3CCCC(C)C3)c(=O)[nH]c2c1 (centres undefined)	.	.	?	.	45µM	.
COc1cc(/C=C/C(=O)c2ccc(C)c([N+](=O)[O-])c2)cc(OC)c1O	.	.	.	.	45µM	.
Cn1c(CC(=O)Nc2ccc(Cl)c(Cl)c2)n[nH]c1=S	.	.	.	.	14µM	.
Cc1ccc(/C=N/N2CCOCC2)s1	.	.	.	.	.	.
COc1cc(/C=N/Nc2cccc(C)c2)ccc1OC(=O)c1cccs1	.	.	?	.	10µM	.
C[N+]1(CCOC(=O)C2(c3ccccc3)CCCC2)CCCCC1	.	.	.	.	.	/
CC1(OC(=O)c2ccco2)C(=O)C2=COC(C3CC3)=CC2=C(Br)C1=O (centres undefined)	.	/	/	/	/	/
O=C1/C(=C/c2cccnc2)Oc2cc(OS(=O)(=O)c3ccc(F)cc3)ccc21	.	.	40µM	.	.	/
CCCOc1ccc(NC(=O)c2cc3cc(C)ccc3[nH]2)cc1	.	.	.	.	/	.
SMILES	Sfp inh	HP1b chromo inh	JMJD2A Tudor	BAZ2B block	G9a inh	L3MBTL1 inh
CCOC(=O)c1ccc(NC(=O)Cn2nc(SC)c(S(=O)(=O)c3ccc(Cl)cc3)c2N)cc1	/	.	.	.	.	/
Cc1cc(C)c(NC(=O)c2cc3c(nc4sccn43)s2)c(C)c1	.	.	.	.	50µM	.
Cc1cc([N+](=O)[O-])ccc1NC(=O)C(C)NC1CCCCC1 (centres undefined)	.	.	.	.	?	.
CCOC(=O)c1ccc(-c2ccc(/C=C(\C#N)C(=O)Nc3ccc(C)cc3OC)o2)cc1	/	.	.	.	.	/
Oc1ccc(CN2CCc3ccccc3C2)c2cccnc12	.	.	10µM	5.6µM	?	/
C/C(=N\Nc1ccc(Cl)c(C(=O)O)c1)c1cccc([N+](=O)[O-])c1	.	.	.	.	15.8µM	.

Screening data as filed in PubChem BioAssay.
